Source: PubChem BioAssay AID602478 (National Center for Advancing Translational Sciences (NCATS), 2012)
Records with an inconclusive call do not appear. Where a call stands in place of a potency, no number is given. The source made the active and inactive calls. The call rests on the fitted dose curve; in most records, active means well fitted activation curve with a large enough effect; inconclusive means small, poorly fitted or top-dose-only effect; inactive means flat fitted curve, though single readings scatter.

These molecules were tested against Luciferin 4-monooxygenase (Photinus pyralis) (UniProt P08659) (assay: FLuc inhibitory activity for the follow-up compounds in a cell-based translational read-through assay (72 hour incubation)). Details: GripTite 293 FLucUGA read-through, luminescence; series mostly up to 38.3 µM.
Luciferin 4-monooxygenase (Photinus pyralis), sequence (P08659 whole entry, looked up): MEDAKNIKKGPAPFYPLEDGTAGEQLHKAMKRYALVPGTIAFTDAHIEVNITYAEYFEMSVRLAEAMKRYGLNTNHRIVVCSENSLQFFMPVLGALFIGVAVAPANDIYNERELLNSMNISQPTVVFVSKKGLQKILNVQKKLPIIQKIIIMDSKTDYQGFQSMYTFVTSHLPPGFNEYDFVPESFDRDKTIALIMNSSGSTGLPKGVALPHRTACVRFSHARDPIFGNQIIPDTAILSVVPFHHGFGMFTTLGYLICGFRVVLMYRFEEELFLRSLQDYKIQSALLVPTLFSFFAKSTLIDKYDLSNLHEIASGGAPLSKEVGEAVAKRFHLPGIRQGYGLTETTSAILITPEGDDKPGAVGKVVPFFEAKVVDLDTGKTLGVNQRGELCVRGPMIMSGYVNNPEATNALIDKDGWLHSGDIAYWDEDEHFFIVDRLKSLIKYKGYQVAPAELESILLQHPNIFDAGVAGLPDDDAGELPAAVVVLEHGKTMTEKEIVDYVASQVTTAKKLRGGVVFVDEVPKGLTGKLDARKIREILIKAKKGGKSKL
From the text: NCGC Assay Overview: Firefly (Photinus pyralis) luciferase is one of the most commonly used transcriptional reporters. It is considered one of the more dynamically responsive reporters - that is, responsive to changes in reporter transcription - as it requires no post-translational modifications and is enzymatically active directly after protein synthesis (Wood, 1998). With no endogenous expression in mammalian cells and without the requirement of external excitation, it offers very little background signal, thus generally providing excellent signal to background for most assays. Previous profiling work to determine the prevalence of compounds that affect FLuc enzymatic activity (PubChem AID 411) identified that ~3% of the MLSMR library (then at ~72K) inhibited FLuc (Auld et al., 2008). […] Of the compounds identified in this profile that inhibited FLuc, 151 compounds were selected for further analysis, in an effort to better understand their mode of inhibiting FLuc. The assay described here was to determine the activity of the compounds in a cell-based firefly luciferase reporter gene assay originally designed to identify compounds that enchanced translational read-through of a FLuc cDNA that contained a premature stop codon (Auld et al., 2009; Auld et al., 2010). Compounds that enhance translational read-through or compounds that stabilize FLuc intracellularly are identified as active compounds in the assay.
NCGC Assay Protocol Summary: Reagents: Transient transfection of FlucUGA construct: TransFast Transfection Reagent (Promega #E2431); FLucUGA construct (refer to Auld et al., 2009) #GripTite 293 MSR Cell Line (Invitrogen #R795-07) #Complete growth media: DMEM (Invitrogen #11965), 10% HIFBS, 0.1mM MEM NEAA, 5mL/L pen-strep (of 5000U/mL stock), 600ug/mL Geneticin #Assay media: DMEM without phenol red (Invitrogen #21063), 5% charcoal-stripped HIFBS (Hyclone #SH30071.03), 0.1mM MEM NEAA In-house detection reagent: 300mM Tris-HCl, 300mM Trizma base, 300mM MgCl, 1% Triton-X100, 5mM DTT, 500uM Coenzyme A trilithium salt (Sigma #C3019),450uM ATP (Sigma #A7699), 1mM D-luciferin sodium salt monohydrate (Biosynth #L8240) Control compounds used were two known firefly luciferase inhibitors (3-(5-(3-chlorophenyl)-1,2,4-oxadiazol-3-yl)benzoic acid and 5-(2-fluorophenyl)-3-phenyl-1,2,4-oxadiazole), and DMSO. Assay Summary: Transient transfection of FlucUGA construct: Day 1: GripTite cells were plated in T175 flasks at a density of 1.75 x 10^7 cells/T175 flask in complete growth media without Geneticin and allowed to grow ON in a 37 degrees Celsius incubator. Day 2: Cells in T175 flask were transfected - with 10ug of DNA and 30uL Transfast in 12mL complete growth media without serum and without Geneticin for 4 hours at 37 degrees Celsius. After incubation, cells were trypsinized, spun down, and resuspended to a concentration of 3.3 x 10^5 cells/mL in assay media. 6uL of cells in assay buffer were dispensed at 2000cells/well (3.3 x 10^5 cells/mL) into Greiner solid-white TC-treated 1536-well plates using a Multidrop Combi (Thermo Fisher Scientific). Plates were incubated for one hour at 37 degree Celsius, 95% humidity, 5% CO2. These assay plates were then treated with 23nL of compound or DMSO using a Kalypsys pin tool, which allows for delivery of a 12-point titration of each compound to the assay plate, with a final compound concentration ranging from approximately ~38uM to 0.2nM. Assay plates were then incubated for 72 hours. After incubation, plates were washed three times with DPBS (7uL/well). After the third wash, 6uL of DPBS was added to each well. 3uL of 3X luciferase detection reagent was then added to each well using a flying reagent dispenser (FRD). After a 15 minute incubation to allow for cell lysis, luciferase activity was measured using a ViewLux CCD imager (PerkinElmer), with an average exposure time of 2-12 seconds.
For Nc1ccc2nc(-c3ccccc3)sc2c1, the Potency was 1130 nM (active). With O=C(O)c1ccc(NC(=O)c2cccc(NC(=O)c3cccs3)c2)cc1 the Potency was “inactive”. Cc1ccc(C(=O)O/N=C(\N)c2ccccn2)c(Cl)c1 was tested, and the Potency was 1260 nM (active). In the case of Cc1ccc2sc(-c3ccc(NC(=O)c4cc(-n5cnnc5)ccc4Cl)cc3)nc2c1, the Potency is reported as 14200 nM (active). c1ccc2sc(-c3ccc4c(c3)OCO4)nc2c1 was tested, and the Potency was 1790 nM (active). CN(C)S(=O)(=O)c1ccc(C(=O)Nc2cccc(C(=O)O)c2)cc1 was tested, and the Potency was “inactive”. With COc1cccc(-c2nc3ccccc3s2)c1 the Potency was 3560 nM (active). With O=C(O)c1cccc(NC(=O)c2ccc(Cl)c(S(=O)(=O)N3CCCCCC3)c2)c1 the Potency was 283 nM (active). O=C(Nc1ccccc1C(=O)O)c1cccc(S(=O)(=O)Nc2ccc(Br)cc2)c1 was tested, and the Potency was “inactive”. O=C(Nc1ccccc1C(=O)O)c1cccc(C(=O)Nc2ccccc2C(=O)O)c1 was tested, and the Potency was “inactive”. For O=C(Nc1cccc(-c2nc3ccccc3s2)c1)C1=COCCO1, the Potency was “inactive”. For COc1ccccc1C(=O)Nc1ccc(C(=O)Nc2ccccc2C(=O)O)cc1, the Potency was “inactive”. With COc1ccc(C(=O)Nc2ccccc2C(=O)N/N=C/c2ccc(O)c(OC)c2)cc1 the Potency was “inactive”. With O=C(O)c1ccc(NC(=O)c2cc(S(=O)(=O)N3CCCCC3)c(Cl)cc2Cl)cc1 the Potency was “inactive”. With O=C(O)c1ccc(NC(=O)c2ccccc2NC(=O)c2cccc(Br)c2)cc1 the Potency was “inactive”. With CCc1noc(C)c1C(=O)Nc1nc2ccc(OC)cc2s1 the Potency was “inactive”. With Cc1ccc(C(=O)Nc2ccc(C(=O)O)cc2)cc1S(=O)(=O)NCc1ccccc1 the Potency was “inactive”. In the case of COc1ccc(NS(=O)(=O)c2cccc(C(=O)Nc3ccccc3C(=O)O)c2)cc1, the Potency is reported as “inactive”. For O=C(Nc1ccccc1C(=O)O)c1ccc(NC(=O)C2CC2)cc1, the Potency was “inactive”. With CN(C)c1cccc(C(=O)Nc2ccc(-c3nc4ccccc4s3)cc2)c1 the Potency was 1790 nM (active). For COc1ccc2nc(NC(=O)c3nc(S(=O)(=O)Cc4ccc(C)cc4)ncc3Cl)sc2c1, the Potency was “inactive”. For CC(C)C(=O)Nc1cccc(C(=O)Nc2ccccc2C(=O)O)c1, the Potency was “inactive”. COc1ccc(C(=O)Nc2ccccc2-c2nc3ccccc3s2)c(OC)c1 was tested, and the Potency was “inactive”. In the case of CCn1c(C)nc2cc(-c3nc4n(n3)Cc3ccccc3-4)ccc21, the Potency is reported as 79.8 nM (active). With Cc1ccc(NS(=O)(=O)c2ccc(Cl)c(C(=O)Nc3cccc(C(=O)O)c3)c2)cc1 the Potency was “inactive”. COc1cc(C(=O)Nc2cc(C)c(O)c(-c3nc4ccccc4s3)c2)cc(OC)c1OC was tested, and the Potency was “inactive”. In the case of CCOc1ccc2nc(NC(=O)c3ccoc3C)sc2c1, the Potency is reported as 449 nM (active). In the case of O=C(O)c1ccccc1NC(=O)c1ccccc1Nc1ccccc1, the Potency is reported as “inactive”. With COc1ccccc1C(=O)Nc1ccc(C(=O)O)cc1 the Potency was “inactive”. O=C(COC(=O)c1ccccc1[N+](=O)[O-])c1ccc2c(c1)OCO2 was tested, and the Potency was “inactive”. With Cc1c(NC(=O)c2cccs2)cccc1-c1nc2ccccc2s1 the Potency was “inactive”. For O=C(Nc1ccccc1C(=O)O)c1cccc(NC(=O)c2ccccc2Br)c1, the Potency was “inactive”. In the case of O=C(Nc1ccccc1C(=O)O)c1cccc(S(=O)(=O)N2CCCC2)c1, the Potency is reported as “inactive”. In the case of Nc1ccc(-c2nc3ccc(C(=O)O)cc3s2)cc1, the Potency is reported as 159 nM (active). CCOc1ccc2nc(NC(=O)c3cc([N+](=O)[O-])ccc3N3CCOCC3)sc2c1 was tested, and the Potency was “inactive”. In the case of Nc1ccc(-c2nc3ccc(N)cc3s2)cc1, the Potency is reported as 4000 nM (active). In the case of O=C(Nc1ccccc1C(=O)O)c1cccc(NC(=O)c2ccccc2Cl)c1, the Potency is reported as “inactive”. For O=C(O)c1cccc(NC(=O)c2ccccc2NC(=O)c2ccco2)c1, the Potency was “inactive”. For O=C(O)c1cccc(NC(=O)c2ccc(S(=O)(=O)c3ccccc3)cc2)c1, the Potency was “inactive”. With CC(C)c1ccc(C(=O)Nc2ccc(-c3nc4ccccc4s3)c(Cl)c2)cc1 the Potency was “inactive”.
